BoNT-A LC inh2: BoNT A light chain protease inhibition; multiplex microsphere protease substrate cleavage, flow cytometry; inhibition, % at 10 µM; hit rate 0.17% among 360,000; AID 588499; also: plate controls were buffer without enzyme for full effect and enzyme alone for no effect
Anthrax LF inh2: anthrax lethal factor protease inhibition. P15917. hit rate 0.12% among 360,000. inhibition, % at 10 µM. multiplex microsphere protease cleavage assay, LF; also: plate controls were buffer without enzyme for full effect and enzyme alone for no effect
PriA SSB inh: blocks PriA binding to SSB C-terminal tail. AlphaScreen SSBct-PriA binding, biotinylated peptide. inhibition, % at 33 µM. hit rate 0.6% among 430,000; in the data active = inhibition mostly above about 37%, no sharp cut-off; inactive = mostly below about 20%;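 also: plate controls were negative control peptide for no effect and reference peptide for full effect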
Bead autofluor: flagged as autofluorescent in microsphere protease counterscreen. hit rate 3.1% among 360,000. AID 624483. compound autofluorescence counterscreen, microsphere flow cytometry; active compounds read high. fluorescence intensity (test concentration not listed); in the data active = fluorescence intensity above about 16000; inconclusive = no clear call, values can overlap the other calls
BoNT-F LC inh: BoNT F light chain protease inhibition; Multiplex microsphere protease cleavage assay, flow cytometry; inhibition, % at 10 µM; hit rate 0.22% among 360,000; AID 588497; in the data active = inhibition above about 35%, passing the limit was not always enough; inconclusive = no clear call, values can overlap the other calls; also: plate controls were buffer without enzyme for full effect and enzyme alone for no effect
MazEF act: MazEF (E. coli) toxin RNase activation | FAM/BHQ RNA-DNA oligo cleavage fluorescence, 5 h | AID 504720 | P0AE70 | hit rate 0.32% among 350,000 | activation, % at 20 µM; in the data active = activation above about 50%
Target sequence (P0AE70 whole entry, looked up): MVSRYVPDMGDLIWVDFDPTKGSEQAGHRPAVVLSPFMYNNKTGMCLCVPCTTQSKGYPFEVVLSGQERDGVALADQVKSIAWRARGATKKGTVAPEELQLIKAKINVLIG
* = called active by the depositor; ! = not confirmed by another sample. Most compounds without a hit are left out; they make up all but 3.3% or so of the library. Rule as the data show it, unless noted: active = inhibition above about 30%; inconclusive = no clear call, values can overlap the other calls; inactive = below that.

Screening COc1ccc(NC(=O)c2ccc(S(=O)(=O)N3CCOCC3)cc2)c(OC)c1 returned BoNT-A LC inh2 -3, Anthrax LF inh2 -2, PriA SSB inh -15, Bead autofluor 24065*, BoNT-F LC inh -6 and MazEF act 2.
`O=C(NCC1CCN(c2ncccn2)CC1)c1ccc(OC(F)(F)F)cc1` gave PriA SSB inh -1.
Screening CCOc1ccc(-c2cc(=O)n(CC(=O)NCCc3c[nH]c4ccccc34)cn2)cc1 returned PriA SSB inh -9.
For O=C(CN1C(=O)c2ccccc2C1=O)OCC(=O)c1ccc(-c2ccccc2)cc1 the results were PriA SSB inh -3.
Screening COc1ccc(C)cc1NC(=O)CON=C(N)CC(=O)Nc1ccccc1OC returned PriA SSB inh -11.
`Cc1cc(N2CCOCC2)nc2ccc(NC(=O)CCC(=O)N3CCCCC3)cc12` gave BoNT-A LC inh2 -1, Anthrax LF inh2 -3, PriA SSB inh 2, Bead autofluor 23643*, BoNT-F LC inh -2 and MazEF act 1.
O=C(CN1CCN(Cc2ccccc2)CC1)c1ccc(Br)cc1 was read as BoNT-A LC inh2 0, Anthrax LF inh2 4, PriA SSB inh 0, Bead autofluor 21164*, BoNT-F LC inh -5 and MazEF act -5.
For O=c1ccccn1Cc1c(Cl)cccc1Cl the results were BoNT-A LC inh2 inconclusive, Anthrax LF inh2 -1, PriA SSB inh -16, Bead autofluor 23028*, BoNT-F LC inh 4 and MazEF act 0.
`CCSc1nnc(NC(=O)c2csc3c2CCC(C)C3)s1` (configuration not stated) gave BoNT-A LC inh2 0, Anthrax LF inh2 -2, PriA SSB inh -12, Bead autofluor 10092, BoNT-F LC inh -1 and MazEF act -22.
Screening CCOC(=O)c1c(Nc2ccc(Cl)cc2)sc(C=C2C=Nc3ccccc32)c1O returned PriA SSB inh -11.
For COc1ccc(-c2ccc(-c3nnc(Cc4ccc(OC)c(OC)c4)o3)cc2)cc1 the results were BoNT-A LC inh2 1, Anthrax LF inh2 -5, PriA SSB inh -9, Bead autofluor 22185*, BoNT-F LC inh 4 and MazEF act -14.
Screening COc1ccccc1N1CCN(Cc2ccco2)CC1 returned BoNT-A LC inh2 3, Anthrax LF inh2 -3, PriA SSB inh -9, Bead autofluor 7355, BoNT-F LC inh 11 and MazEF act 6.
Screening CS(=O)(=O)n1[nH]c(=O)cc1N returned PriA SSB inh -4.
For COc1ccc(N2C(=O)CSC23C(=O)N2c4c(cccc43)C(C)=CC2(C)C)cc1 (configuration not stated) the results were BoNT-A LC inh2 -1, Anthrax LF inh2 -4, PriA SSB inh 17, Bead autofluor 16577*, BoNT-F LC inh -4 and MazEF act -8.
CCOC(=O)C1CCCCC12C(C#N)=C(N)Oc1n[nH]c(C)c12 (configuration not stated) was read as BoNT-A LC inh2 -1, Anthrax LF inh2 -2, PriA SSB inh -12, Bead autofluor 4542, BoNT-F LC inh -6 and MazEF act 0.
Screening O=c1/c(=C/c2ccc(F)cc2F)sc2nc3ccccc3n12 returned PriA SSB inh 40*.
Screening COc1ccc(OC)c(S(=O)(=O)NCc2ccccc2)c1 returned BoNT-A LC inh2 -1, Anthrax LF inh2 -3, PriA SSB inh -26, Bead autofluor 16582*, BoNT-F LC inh -6 and MazEF act 6.
For O=C(Cn1c(-c2ccccn2)nc2ccccc21)NCC1CCCO1 (configuration not stated) the results were PriA SSB inh -16.
Screening COC(=O)N1CCC(CNC(=O)c2ccccc2Br)CC1 returned PriA SSB inh -22.
Screening CCOc1ccc(-c2csc(-n3nc(C)cc3NC(=O)c3ccc(F)c(F)c3)n2)cc1 returned PriA SSB inh 5.
`O=C1N/C(=C/c2ccc(N3CCOCC3)cc2)C(=O)N1Cc1ccc(F)cc1` gave BoNT-A LC inh2 -3, Anthrax LF inh2 -5, PriA SSB inh -1, Bead autofluor 18011*, BoNT-F LC inh -7 and MazEF act 0.
`COc1cccc(C(=O)Nc2nnc(-c3ccccc3SC)o2)c1OC` gave PriA SSB inh -22.
Screening COC(=O)c1ccccc1OS(=O)(=O)N(C)C returned BoNT-A LC inh2 0, Anthrax LF inh2 1, PriA SSB inh -6, Bead autofluor 2026, BoNT-F LC inh 1 and MazEF act 8.
For CNC(=O)CS(=O)(=O)C1CCN(C(=O)Cc2c(F)cccc2Cl)CC1 the results were PriA SSB inh -1.
For COc1ccc(C(=O)Nc2nc(-c3ccccn3)cs2)cc1S(=O)(=O)N1CCOCC1 the results were BoNT-A LC inh2 1, Anthrax LF inh2 -8, PriA SSB inh 46*, Bead autofluor 6194, BoNT-F LC inh -15 and MazEF act 10.
`O=C(CCCN1C(=O)c2ccccc2C1=O)Oc1ccc(F)cc1` gave BoNT-A LC inh2 -1, Anthrax LF inh2 -1, PriA SSB inh -24, Bead autofluor 23354*, BoNT-F LC inh -3 and MazEF act -7.
For COc1cc(CN2CCC(C(=O)NC3CCCC3)CC2)cc(Br)c1O the results were BoNT-A LC inh2 -1, Anthrax LF inh2 -3, PriA SSB inh -7, Bead autofluor 23761*, BoNT-F LC inh -5 and MazEF act -4.
For Cc1cc(C)n(-c2nc3nonc3nc2Nc2cccc(C)c2C)n1 the results were BoNT-A LC inh2 1, Anthrax LF inh2 -1, PriA SSB inh 0, Bead autofluor 2716, BoNT-F LC inh 17 and MazEF act 190*.
`COc1ccc(-n2c(SCc3nnc(-c4ccccc4)o3)nnc2-c2ccccc2)cc1` gave BoNT-A LC inh2 0, Anthrax LF inh2 -3, PriA SSB inh -11, Bead autofluor 10088, BoNT-F LC inh -2 and MazEF act 5.
For COc1ccccc1CNC(=O)c1c(N)n(CCCN2CCOCC2)c2nc3ccccc3nc12 the results were BoNT-A LC inh2 13, Anthrax LF inh2 1, PriA SSB inh -51, Bead autofluor 18665*, BoNT-F LC inh 2 and MazEF act -27.
Screening O=C(c1ccccc1S(=NS(=O)(=O)c1ccccc1)N1CCOCC1)N1CCOCC1 (configuration not stated) returned PriA SSB inh -6.
Screening CN1CCn2c1nc(N1CCCCC1)nc2=O returned BoNT-A LC inh2 -6, Anthrax LF inh2 0, PriA SSB inh -12, Bead autofluor 21803*, BoNT-F LC inh -9 and MazEF act -8.
Cc1cnc(NC(=O)Cc2cccs2)s1 was read as BoNT-A LC inh2 0, Anthrax LF inh2 -5, PriA SSB inh -10, Bead autofluor 3154, BoNT-F LC inh -2 and MazEF act 7.
For O=C(NC1CCCCCC1)c1ccc(=O)n(Cc2ccc(F)cc2)n1 the results were PriA SSB inh -13.

High-throughput results deposited in PubChem BioAssay by several laboratories.
